Source: PubChem BioAssay (NCI)
About 79,000 compounds went through this panel and 15% of them were active in at least one assay; those are over-represented in the sample as a whole. The source made the active and inactive calls. No stated cut-off is given here; in the data, active means growth inhibition above about 70%; inactive means the rest.

Tests used:
[1] = NCI Yeast Anticancer Drug Screen. Data for the mec2-1 strain (AID 157); conditions: S. cerevisiae mec2-1 strain, hits give high values
In short: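 Compounds were applied to mec2-1 yeast cells. Their growth was then compared with that of vehicle-treated cultures to give growth inhibition.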

[2] = NCI Yeast Anticancer Drug Screen. Data for the rad14 strain (AID 159);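 further: 0% = growth of vehicle-treated control cultures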; conditions: S. cerevisiae rad14 strain growth inhibition, hits give high values
In short: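 Test compounds were applied to a repair-deficient yeast strain. Its growth was then compared with that of cultures given vehicle alone, and inhibition was expressed relative to those controls.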

[3] = NCI Yeast Anticancer Drug Screen. Data for the sgs1 mgt1 strain (AID 161);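 further: 0% = growth of cultures given vehicle only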; conditions: S. cerevisiae sgs1 mgt1 strain, hits give high values
In short: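 Growth of a repair-deficient yeast mutant was monitored after compound treatment and expressed as inhibition relative to vehicle-treated cultures.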

[4] = NCI Yeast Anticancer Drug Screen. Data for the CLN2oe strain (AID 163);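 further: 0% = growth of vehicle-only control cultures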; conditions: S. cerevisiae CLN2oe strain, hits give high values
In short: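 Cells of an engineered yeast line with disturbed cell-cycle regulation are treated with compound. Inhibition of growth is then calculated relative to the vehicle-treated reference.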

[5] = NCI Yeast Anticancer Drug Screen. Data for the cln2 rad14 strain (AID 165);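 further: 0% = growth equal to vehicle treated cultures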; conditions: S. cerevisiae cln2 rad14 strain, hits give high values
In short: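 Strain: cln2 rad14 yeast, altered in cell cycle control and DNA damage repair. Read-out: growth inhibition vs vehicle.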

[6] = NCI Yeast Anticancer Drug Screen. Data for the wt2 strain (AID 169);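 further: 0% = growth of vehicle-treated yeast cultures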; conditions: S. cerevisiae wt2 strain growth inhibition, hits give high values
In short: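 Growth of compound-treated yeast is measured and expressed as inhibition relative to vehicle-only controls.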

[7] = NCI Yeast Anticancer Drug Screen. Data for the mlh1 strain (AID 171);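 further: 0% = growth of vehicle-treated control cultures of the same strain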; conditions: S. cerevisiae mlh1 strain growth inhibition, hits give high values
In short: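 Test agents were incubated with yeast bearing a defined DNA damage repair or cell cycle control alteration; values are growth inhibition normalised to vehicle-treated cultures.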

[8] = NCI Yeast Anticancer Drug Screen. Data for the sgs1 strain (AID 173);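 further: 0% = growth of vehicle-only control cultures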; conditions: S. cerevisiae sgs1 mutant, hits give high values
In short: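 Strain with an altered DNA repair or cell cycle pathway exposed to compound. Growth then measured. Value = inhibition versus vehicle control.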

[9] = NCI Yeast Anticancer Drug Screen. Data for the mlh1 rad18 strain (AID 175); conditions: S. cerevisiae mlh1 rad18 strain growth inhibition, hits give high values
In short: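 A repair-deficient yeast strain is exposed to test compound, and growth is scored relative to vehicle-treated controls.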

[10] = NCI Yeast Anticancer Drug Screen. Data for the rad18 strain (AID 177); conditions: S. cerevisiae rad18 mutant growth inhibition, hits give high values
In short: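 DNA-repair-defective yeast; compound treatment; growth inhibition scored against vehicle.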

[11] = NCI Yeast Anticancer Drug Screen. Data for the rad52 strain (AID 147);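 further: 0% = growth of vehicle-treated control cultures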; conditions: S. cerevisiae rad52 mutant growth inhibition, hits give high values
In short: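 Growth of repair-deficient yeast cells was compared between compound-treated and vehicle-treated cultures to give percent inhibition.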

[12] = NCI Yeast Anticancer Drug Screen. Data for the wt1 strain (AID 149);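 further: 0% = growth of vehicle-treated wt1 cultures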; conditions: S. cerevisiae wt1 strain (SPY 50644) growth inhibition, hits give high values
In short: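 wt1 yeast, compound-treated; % growth inhibition vs vehicle control.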

[13] = NCI Yeast Anticancer Drug Screen. Data for the rad50EPP+ strain (AID 151);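 further: 0% = growth of vehicle-treated control cultures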; conditions: S. cerevisiae rad50 mutant strain, hits give high values
In short: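 Measured: growth inhibition of rad50EPP+ yeast. Reference: vehicle-treated controls. Screen uses strains with defined genetic alterations in DNA damage repair or cell cycle control.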

[14] = NCI Yeast Anticancer Drug Screen. Data for the mgt1 strain (AID 153); conditions: S. cerevisiae mgt1 mutant growth inhibition, hits give high values
In short: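 Compounds were applied to mgt1 mutant yeast, and growth was then compared against vehicle-treated control cultures to give percent inhibition.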

[15] = NCI Yeast Anticancer Drug Screen. Data for the rad50 strain (AID 155);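 further: 0% = growth of vehicle-only cultures of the same strain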; conditions: S. cerevisiae rad50 strain growth inhibition, hits give high values
In short: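 Genetically altered yeast (DNA repair pathway); compound treatment; growth inhibition vs vehicle ctrl.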

[16] = NCI Yeast Anticancer Drug Screen. Data for the bub3 strain (AID 167); conditions: S. cerevisiae bub3 mutant strain, hits give high values
In short: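 Yeast carrying a defined mutation is treated with each compound, and growth is compared with that of vehicle-exposed cells to give inhibition.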

[17] = at 5.0 µM (retest, dose inferred, filed as 0.5)
[18] = at 50.0 µM (retest, dose inferred, filed as 5.0)

Measured: growth inhibition

CC(=O)OCC(=O)C1(O)CCC2C3CCC4CCCCC4(C)C3CCC21C (stereo unspecified)
active: [1]; [18] 84% | [1]; at 100.0 µM 81% | [2]; at 100.0 µM 86% | [3]; at 50.0 µM 70.5% | [4]; at 100.0 µM 82% | [5]; [18] 75% | [5]; at 50.0 µM 76% | [6]; at 100.0 µM 74% | [7]; at 100.0 µM 79% | [8]; at 100.0 µM 79% | [9]; [18] 80% | [9]; at 50.0 µM 70.8% | [10]; at 100.0 µM 92%
inactive: [1]; [17] 64% | [1]; at 11.0 µM 14% | [1]; at 33.0 µM 41% | [1]; at 50.0 µM 61.5% | [2]; at 1.2 µM -31% | [2]; at 3.7 µM -17% | [2]; at 11.0 µM 8% | [2]; at 33.0 µM 60% | [3]; [17] -11% | [3]; [18] 60% | [4]; at 1.2 µM 10% | [4]; at 3.7 µM 23% | [4]; at 11.0 µM 34% | [4]; at 33.0 µM 60% | [5]; [17] 35% | [6]; at 1.2 µM -50% | [6]; at 3.7 µM -54% | [6]; at 11.0 µM -17% | [6]; at 33.0 µM 27% | [7]; at 1.2 µM -2% | [7]; at 3.7 µM -8% | [7]; at 11.0 µM 7% | [7]; at 33.0 µM 37% | [8]; at 1.2 µM -16% | [8]; at 3.7 µM -16% | [8]; at 11.0 µM 14% | [8]; at 33.0 µM 38% | [9]; [17] 47% | [10]; at 1.2 µM 10% | [10]; at 3.7 µM 24% | [10]; at 11.0 µM 32% | [10]; at 33.0 µM 67%

CSC(=S)Nc1cc(C)ccn1
inactive: [11]; at 1.2 µM -5% | [11]; at 3.7 µM 6% | [11]; at 11.0 µM 37% | [11]; at 33.0 µM 38% | [12]; at 1.2 µM -9% | [12]; at 3.7 µM -3% | [12]; at 11.0 µM 17% | [12]; at 33.0 µM 32% | [13]; at 1.2 µM -7% | [13]; at 3.7 µM -15% | [13]; at 11.0 µM 29% | [14]; at 1.2 µM -34% | [14]; at 3.7 µM -27% | [14]; at 11.0 µM 37% | [14]; at 33.0 µM 23% | [15]; at 1.2 µM 12% | [15]; at 3.7 µM 15% | [15]; [17] 60% | [15]; at 11.0 µM 64% | [1]; at 1.2 µM -19% | [1]; at 3.7 µM -25% | [1]; [17] 52% | [1]; at 11.0 µM 39% | [1]; at 33.0 µM 50% | [2]; at 1.2 µM -26% | [2]; at 3.7 µM -12% | [2]; at 11.0 µM 42% | [2]; at 33.0 µM 24% | [3]; [17] -11% | [5]; [17] 39% | [16]; at 1.2 µM -8% | [16]; at 3.7 µM 50% | [16]; [17] 8% | [16]; at 11.0 µM 41% | [16]; at 33.0 µM 30% | [6]; at 1.2 µM -7% | [6]; at 3.7 µM -13% | [6]; at 11.0 µM 23% | [6]; at 33.0 µM 23% | [7]; at 1.2 µM 0% | [7]; at 3.7 µM -4% | [7]; at 11.0 µM 54% | [7]; at 33.0 µM 51% | [8]; at 1.2 µM -11% | [8]; at 3.7 µM -3% | [8]; at 11.0 µM 46% | [8]; at 33.0 µM 52% | [9]; [17] 50% | [10]; at 1.2 µM -23% | [10]; at 3.7 µM -29% | [10]; at 11.0 µM 15% | [10]; at 33.0 µM 39%
active: [11]; at 100.0 µM 82% | [12]; at 100.0 µM 79% | [13]; at 33.0 µM 89% | [13]; at 100.0 µM 91% | [14]; at 100.0 µM 76% | [15]; at 33.0 µM 84% | [15]; [18] 99% | [15]; at 50.0 µM 84.8% | [15]; at 100.0 µM 92% | [1]; [18] 99% | [1]; at 50.0 µM 70.3% | [1]; at 100.0 µM 84% | [2]; at 100.0 µM 75% | [3]; [18] 90% | [3]; at 50.0 µM 81.2% | [5]; [18] 86% | [5]; at 50.0 µM 83% | [16]; [18] 94% | [16]; at 50.0 µM 86% | [16]; at 100.0 µM 83% | [6]; at 100.0 µM 70% | [7]; at 100.0 µM 85% | [8]; at 100.0 µM 93% | [9]; [18] 99% | [9]; at 50.0 µM 83.8% | [10]; at 100.0 µM 75%

FC(F)(F)c1nc2nc(Cl)c(Cl)nc2n1CCCN1CCOCC1
active: [3]; [18] 72%
inactive: [11]; at 1.2 µM 2% | [11]; at 3.7 µM 11% | [11]; at 11.0 µM 20% | [11]; at 33.0 µM 20% | [11]; at 100.0 µM 32% | [12]; at 1.2 µM 0% | [12]; at 3.7 µM 1% | [12]; at 11.0 µM 7% | [12]; at 33.0 µM 12% | [12]; at 100.0 µM 18% | [13]; at 1.2 µM -1% | [13]; at 3.7 µM 5% | [13]; at 11.0 µM 6% | [13]; at 33.0 µM 2% | [13]; at 100.0 µM 4% | [14]; at 1.2 µM 0% | [14]; at 3.7 µM 5% | [14]; at 11.0 µM 8% | [14]; at 33.0 µM 22% | [14]; at 100.0 µM 34% | [15]; at 1.2 µM 5% | [15]; at 3.7 µM 13% | [15]; [17] 29% | [15]; at 11.0 µM 18% | [15]; at 33.0 µM 22% | [15]; [18] 63% | [15]; at 50.0 µM 67% | [15]; at 100.0 µM 27% | [1]; at 1.2 µM 2% | [1]; at 3.7 µM -15% | [1]; [17] 3% | [1]; at 11.0 µM 12% | [1]; at 33.0 µM 16% | [1]; [18] 15% | [1]; at 50.0 µM 33.1% | [1]; at 100.0 µM 27% | [2]; at 1.2 µM 6% | [2]; at 3.7 µM 11% | [2]; at 11.0 µM 36% | [2]; at 33.0 µM 44% | [2]; at 100.0 µM 53% | [3]; [17] 19% | [3]; at 50.0 µM 45.9% | [5]; [17] -16% | [5]; [18] 54% | [5]; at 50.0 µM -1.1% | [16]; at 1.2 µM 0% | [16]; at 3.7 µM 4% | [16]; [17] 9% | [16]; at 11.0 µM 22% | [16]; at 33.0 µM 52% | [16]; [18] 56% | [16]; at 50.0 µM 55.8% | [16]; at 100.0 µM 35% | [6]; at 1.2 µM -1% | [6]; at 3.7 µM 3% | [6]; at 11.0 µM 13% | [6]; at 33.0 µM 20% | [6]; at 100.0 µM 26% | [7]; at 1.2 µM 1% | [7]; at 3.7 µM 6% | [7]; at 11.0 µM 14% | [7]; at 33.0 µM 38% | [7]; at 100.0 µM 35% | [8]; at 1.2 µM 4% | [8]; at 3.7 µM 9% | [8]; at 11.0 µM 30% | [8]; at 33.0 µM 50% | [8]; at 100.0 µM 47% | [9]; [17] 5% | [9]; [18] 57% | [9]; at 50.0 µM 64.7% | [10]; at 1.2 µM -6% | [10]; at 3.7 µM 6% | [10]; at 11.0 µM 31% | [10]; at 33.0 µM 31% | [10]; at 100.0 µM 43%
